Rows were chosen to be rich in hits. Some 20% of all compounds tested hit in one or more screens of this group.
HCMV antiviral – qHTS Assay for inhibitors of the human cytomegalovirus (HCMV); HFF cells, HCMV-luciferase reporter, 72 h; stronger effect = lower value; AID 1259415, 2018; activity change, negative = inhibition, % at 57.5 µM; 4.5% of 410,000 active; in the data active = activity change below about -60%; inconclusive = no clear call, values can overlap the other calls; inactive = above about -39%
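Steps: HFFs plated, 16 h 37C; compounds added; HCMV-luciferase added to MOI 1 PFU/cell; 72 h 37C; OneGlo reagent, 5 min room temperature; luminescence read, normalized to controls.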
Pf growth 48h – Primary qHTS for delayed death inhibitors of the malarial parasite plastid, 48 hour incubation. 5.9% of 310,000 active. Potency, µM (highest dose often 28.7 µM), actives largely listed as inhibitors. P. falciparum luciferase growth in erythrocytes, 48 h
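Luminescence readout; reporter = integrated firefly luciferase in P. falciparum. RBC culture at 2% hematocrit, 0.1% parasitemia final, 37 C/5% CO2; decreased signal taken as growth inhibition.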
Pf growth 96h – Primary qHTS for delayed death inhibitors of the malarial parasite plastid, 96 hour incubation | P. falciparum luciferase reporter growth, 96 h | Potency, µM (highest dose often 28.7 µM), hits mostly inhibitors | 6.9% of 320,000 active
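Delayed-death screen, second-generation endpoint: infected erythrocytes, 2% hematocrit, 0.05% parasitemia final; 96 hours at 37 C, 5% CO2; luciferase detection reagent; luminescence decrease equals reduced growth.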
Shiga inhibitor – A qHTS for Small Molecule Inhibitors of Shiga Toxin. 9.2% of 290,000 active. inhibition, % at 38.7 µM. Vero cells, Shiga toxin protein synthesis inhibition reporter; in the data active = inhibition mostly above about 28%, no sharp cut-off; inactive = mostly below about 43%
CHX counter – Cycloheximide Counterscreen for Small Molecule Inhibitors of Shiga Toxin. max response, %. cell reporter, cycloheximide protein synthesis inhibition counterscreen. 12% of 300,000 active; in the data active = max response mostly above about 13%, no sharp cut-off; inactive = mostly below about 14%; note: read at 38.3 µM for the half of the compounds with a filed dose
Of the large screens only hits and unclear results are named; the others gave an inactive call. Unless noted, calls come from the whole dose curve; as a rule, active = well fitted inhibition curve with a large enough effect; inconclusive = small, poorly fitted or top-dose-only effect, or another doubt; inactive = no such curve, though single readings can be large or run the other way.

CCc1ccc(Oc2cc(C)nc(N)n2)cc1	Shiga inhibitor 65, CHX counter 26
CCN1C(=O)S/C(=C/c2ccc(Oc3ccc([N+](=O)[O-])cn3)c(OC)c2)C1=O	HCMV antiviral inconclusive, Pf growth 48h inconclusive, Pf growth 96h inconclusive
COCCNC(=O)/C(C#N)=C/c1cccc(/C=C(\C#N)C(=O)NCCOC)c1	HCMV antiviral -68.3, Pf growth 48h inconclusive, Pf growth 96h inconclusive
Nc1c2c(nc3ccccc13)CSCC2	none (no result: Pf growth 48h, Pf growth 96h, Shiga inhibitor, CHX counter)
COCCNC(=O)/C(C#N)=C/C=C/c1ccccc1[N+](=O)[O-]	HCMV antiviral -95.6, Pf growth 96h inconclusive, CHX counter 17.3
CC(C)(C)c1ccc(-c2nc3cc(NC(=O)c4cc5ccccc5o4)ccc3o2)cc1	none (no result: Pf growth 48h, Pf growth 96h, Shiga inhibitor, CHX counter)
Fc1cccc(CNCCc2c[nH]c3ccccc23)c1	Pf growth 96h inconclusive
COc1ccc(OC)c(S(=O)(=O)NCC(c2cccs2)N2CCc3ccccc3C2)c1 (stereo not drawn)	Pf growth 48h 14.7µM, Pf growth 96h inconclusive (no result: Shiga inhibitor, CHX counter)
CN(C)CCCn1c(=O)n(Cc2ccco2)c(=O)c2c3c(sc21)CCCCC3	Pf growth 48h inconclusive, Pf growth 96h 12µM
COC(=O)c1ccc(CSc2nnc(NCc3ccccc3)s2)o1	Pf growth 48h inconclusive, Pf growth 96h inconclusive
COC(=O)CCC(=O)OC1(C)C(=O)C2=CN(CCCOC(C)C)C(c3ccc(OC)cc3)=CC2=C(Br)C1=O (stereo not drawn)	Pf growth 48h inconclusive, Pf growth 96h 12µM (no result: HCMV antiviral)
O=C(Oc1ccc(Cl)c2cccnc12)c1ccco1	Pf growth 48h 12µM
COC(=O)N/N=C\C=C\c1ccc2c(c1)OCO2	none
Cc1c(O)nc(SCC(=O)Nc2nccs2)n(-c2ccccc2F)c1=O	Pf growth 96h inconclusive
C=CCNc1nc(Nc2ccccc2F)nc(OCC)n1	Shiga inhibitor 123, CHX counter 47
CC1C=CCC2C(=O)N(c3ccccc3OC(=O)c3ccco3)C(=O)C12 (stereo not drawn)	none
Cc1ccccc1OCCCCc1c(C)n[nH]c1C	HCMV antiviral inconclusive
CCCCCn1c(CN2CCN(c3cccc(Cl)c3)CC2)nc2c1c(=O)n(C)c(=O)n2C	Pf growth 48h inconclusive (no result: Pf growth 96h)
COc1ccc(NC(=S)N(CCO)Cc2cc3c(C)cc(C)cc3[nH]c2=O)cc1	Pf growth 48h inconclusive, Pf growth 96h inconclusive
NC(=O)c1ccc(Nc2nc(C(N)COCc3ccccc3)cs2)cc1 (stereo not drawn)	none (no result: Pf growth 48h, Pf growth 96h, Shiga inhibitor, CHX counter)
CCc1ccccc1NC(=O)CNC(=O)c1cccc(S(=O)(=O)N2CCN(Cc3ccccc3)CC2)c1	Pf growth 48h inconclusive (no result: Shiga inhibitor, CHX counter)
CCOC(=O)N1CCN(C(=O)CSc2nnc3[nH]c(=O)c(C)c(C)n23)CC1	Pf growth 48h 9.3µM, Pf growth 96h inconclusive (no result: Shiga inhibitor, CHX counter)
O=C(Nc1nc(-c2ccccn2)cs1)C12CC3CC(CC(O)(C3)C1)C2	Pf growth 96h inconclusive, Shiga inhibitor 90.7, CHX counter 33.5
O=c1c2[nH]c3ccc(Cl)cc3c2ncn1CCN1CCCCC1	none (no result: Pf growth 48h)
CCn1cc(C(=O)O)c(=O)c2cc(F)c(N3CCN(C(=S)NC(=O)c4ccccc4C)CC3)cc21	Pf growth 48h inconclusive, Pf growth 96h inconclusive
O=C(O)c1cc(NC(=S)NC(=O)C(c2ccccc2)c2ccccc2)ccc1Cl	Pf growth 48h inconclusive, Pf growth 96h inconclusive
Cc1cccc(NC(=O)NC2COc3ccccc3C2)c1C (stereo not drawn)	none (no result: Pf growth 48h, Pf growth 96h, Shiga inhibitor, CHX counter)
CC(C)CCNC(=O)c1cc(C(=O)c2cc(Br)ccc2O)cn(CCC(C)C)c1=O	HCMV antiviral -73, Pf growth 48h 1µM, Pf growth 96h 0.41µM
CCC(C)(c1nnnn1-c1c(C)cccc1C)N(N=O)c1cccc(C(F)(F)F)c1 (stereo not drawn)	Pf growth 48h 11.7µM, Pf growth 96h inconclusive
CCN1CCN(CCNC(=O)Nc2ccc([N+](=O)[O-])cc2)CC1	none
CCN(C(=O)C(NS(=O)(=O)c1ccc(Br)s1)c1ccccc1)c1ccc(C)c(C)c1 (stereo not drawn)	HCMV antiviral -64.4 (no result: Pf growth 48h, Pf growth 96h, Shiga inhibitor, CHX counter)
COc1cccc(C(=O)OCC(=O)Nc2ccc(N3CCOCC3)cc2)c1	none (no result: Shiga inhibitor, CHX counter)
COc1ccc(S(=O)(=O)Nc2ccccc2N2CCOCC2)cc1[N+](=O)[O-]	Pf growth 48h 13µM
COc1ccc2nc(NC(=O)CCNC(=O)c3ccco3)sc2c1	none (no result: Shiga inhibitor, CHX counter)
S=C(NCCc1ccccc1)NCC(c1ccco1)N1CCCCC1 (stereo not drawn)	Pf growth 48h inconclusive, Pf growth 96h 2.6µM, CHX counter 15
O=[N+]([O-])c1ccc(N2CCCC(C(F)(F)F)C2)c2ccncc12 (stereo not drawn)	Pf growth 48h 13µM, Pf growth 96h inconclusive
Cc1cc(=O)oc2c(C)c(OCC(=O)N3CC[C@@]4(O)CCCC[C@H]4C3)ccc12	Pf growth 96h inconclusive
CCc1nn(CC(=O)NCCCOC)c(=O)c2cc3ccccc3n12	none (no result: Pf growth 48h, Pf growth 96h, Shiga inhibitor, CHX counter)
O=C(Oc1ccc(Cl)c2cccnc12)c1cccc([N+](=O)[O-])c1	Pf growth 48h inconclusive
CO/N=C/c1ccc(Oc2ccc([N+](=O)[O-])cc2[N+](=O)[O-])c(OC)c1	none
Clc1cccc(N2CCN(Cc3nc(-c4ccccc4)no3)CC2)c1	Pf growth 96h 5.9µM
Cc1ccc(C(=O)Nc2ccccc2N2CCCCC2)cc1[N+](=O)[O-]	Pf growth 96h inconclusive
Cc1ccc2c(c1)cc(C(=O)NCc1ccccc1C)n2C	none (no result: Pf growth 48h, Pf growth 96h, Shiga inhibitor, CHX counter)
COc1ccccc1Nc1nc(-c2sc(N)nc2C)cs1	Pf growth 96h inconclusive, CHX counter 14
COc1ccc(C(=O)NNC(=O)c2ccc(S(=O)(=O)N3CC(C)OC(C)C3)cc2)cc1 (stereo not drawn)	Pf growth 96h 1.5µM
Cc1cc(C(=O)NC2CCCc3c2cnn3-c2ccc(C(C)(C)C)cc2)nn1C (stereo not drawn)	HCMV antiviral -78
Oc1cc[c]([Hg][Cl])cc1	Pf growth 48h 1.9µM, Pf growth 96h 1.5µM (no result: HCMV antiviral, Shiga inhibitor, CHX counter)
O=C(Nc1sc2c(c1C(=O)NC1CCCCC1)CCC2)c1ccco1	none
CC(C)OC(=O)c1ccc(COC(=O)c2cccc(-c3nnc(-c4ccccc4)o3)c2)cc1	Pf growth 96h inconclusive, CHX counter 17
Cc1ccc(OCC(=O)NC(=S)Nc2ccc(Br)cn2)cc1	none
O=C(O)c1ccc(N2CC3CC(C2)c2cccc(=O)n2C3)c(NC(=S)Nc2ccc(Br)cc2)c1 (stereo not drawn)	HCMV antiviral inconclusive
Cc1cc(C)nc(N/N=C/c2cc(Br)ccc2O)n1	Pf growth 48h inconclusive, Pf growth 96h inconclusive, CHX counter 28
Cc1n[nH]c(C)c1CCCCOc1ccccc1	HCMV antiviral -82
COc1ccc(-c2nnc(SCC(=O)N3CCc4ccccc43)o2)cc1OC	none (no result: Pf growth 48h, Pf growth 96h, Shiga inhibitor, CHX counter)
O=c1oc(-c2ccco2)nc2ccccc12	none (no result: Pf growth 96h)

Screens deposited in PubChem by National Center for Advancing Translational Sciences (NCATS).
